From PubChem BioAssay (NCATS)
Several values for one entry are separate records, joined by “and”; a condition that tells them apart may be missing. Identical values can stand only once. Results filed as inconclusive are left out. Unmarked numbers belong to inactive results. Activity calls are given as the source filed them. Calls follow the shape of the dose curve; as a rule, active = well fitted curve in the direction sought with a large enough effect; inconclusive = small, poorly fitted or top-dose-only effect, or another doubt; inactive = no such curve, though single readings can be large; an effect the other way counts as inactive or inconclusive.

How the values were obtained:
[1] = qHTS assay to identify inhibitors of the type 1 interferon - major histocompatibility complex class I in skeletal muscle: Counter screen cell viability and HiBit confirmation (AID 1347412); conditions: iHSKM muscle cells + IFN-b, HiBiT or CellTiter-Glo, 24 h; for activity change, negative = inhibition: at 45.9 µM (top of the series); as to all read-outs here: nearly all actives have a fitted effect of over 60% in size
How it was run: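 Luminescence read-out: Nano-Glo HiBiT lytic signal from C-terminally HiBiT-tagged HLA-B in CRISPR-edited human myoblasts, plus CellTiter Glo ATP as viability counter screen. IFN-beta 4.0 ng/ml; 24 hrs treatment at 37 C, 5% CO2.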

[2] = test system: SKOV3; assay: Primary qHTS to identify gynecologic anti-cancer compounds using libraries of approved drugs and bioactive compounds (AID 1345084); conditions: Gynecologic cancer cell panel viability, ATPlite luminescence, 48 h; series mostly up to 57.5 µM; also: nearly all actives have a fitted effect of over 55% in size
How it was run: (§1)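 In this quantitative HTS, cell killing is estimated from loss of ATP-dependent luciferase light. Cells see five compound concentrations over a 48 h exposure.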

[3] = test system: Tov112D; assay: as above; conditions: Gynecologic cancer cell panel viability, ATPlite luminescence, 48 h; series mostly up to 57.5 µM
How it was run: as §1

[4] = Drug repurposing screens with cells derived from glioblastoma tumor samples (AID 1345199); conditions: GBM patient neurospheres viability, ATP luminescence, 48 h; also: nearly all actives have a fitted effect of over 40% in size
How it was run: (§2)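 Primary testing used CD133+ neurospheres from four GBM patients, seven concentrations, 48 h exposure and ATP-based viability; confirmation added three slower-growing patient lines.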

[5] = test system: astro; assay: as above; conditions: viability, ATP luminescence, 48 h; series mostly up to 45.9 µM
How it was run: as §2

[6] = test system: Tov-21-G; assay: Primary qHTS to identify gynecologic anti-cancer compounds using libraries of approved drugs and bioactive compounds (AID 1345084); conditions: Gynecologic cancer cell panel viability, ATPlite luminescence, 48 h; series mostly up to 57.5 µM; also: nearly all actives have a fitted effect of over 55% in size
How it was run: as §1

[7] = at 45.9 µM (top of the series), tumour line D
[8] = at 46.1 µM (top of the series), tumour line C
[9] = at 45.9 µM (top of the series), tumour line B
[10] = at 46 µM (top of the series), tumour line A
[11] = at 20 µM (top of the series), tumour line C
[12] = at 21.2 µM (top of the series), tumour line B
[13] = at 21.2 µM (top of the series), tumour line D
[14] = at 21.3 µM (top of the series), tumour line A
% is scaled to controls: 0 for no effect and ±100 for the full control effect; potency is read from the fitted curve at half-maximal effect.

C[C@@]12O[C@@H](C[C@]1(O)CO)n1c3ccccc3c3c4c(c5c6ccccc6n2c5c31)CNC4=O
Potency ([1]; HiBiT): 0.701 µM (active)
activity change, negative = inhibition ([1]; Viability): -0.759%

COc1cc(C(C)C)c2c(c1)S(=O)(=O)N(COc1cc(=O)n3cccc(OCCN4CCCCC4)c3n1)C2=O
activity change, negative = inhibition ([1]; Viability): -20.7%

Cc1nc2ccc(CN(C)c3ccc(C(=O)N[C@@H](CCC(=O)O)C(=O)O)s3)cc2c(=O)[nH]1
Potency [2]: inactive
Potency [3]: 0.316 µM (active)
activity, negative = cell killing [4, 7]: -5.32% and -11.6%
activity, negative = cell killing [4, 8]: 0.947% and 1.27%
Potency [5]: inactive

CC[C@H]1CN2CCc3cc(OC)c(OC)cc3[C@H]2C[C@@H]1C[C@@H]1NCCc2cc(OC)c(OC)cc21
Potency [5]: 0.447 µM (active)

C=CC(=O)Nc1cc2c(Nc3ccc(F)c(Cl)c3)ncnc2cc1C#CC(C)(C)N1CCN(C)CC1
Potency ([1]; Viability): 22.2 µM (active)

CC(C)(C)c1cc(C(C)(C)C)c(NC(=O)c2c[nH]c3ccccc3c2=O)cc1O
activity change, negative = inhibition ([1]; HiBiT): -18%
activity change, negative = inhibition ([1]; Viability): -12%

O=C(O)c1ccc2c(c1)nc(Nc1cccc(Cl)c1)c1ccncc12
Potency [6]: 22.4 µM (active)

Cc1ccc(-c2ncn(-c3ccc(Nc4nccc(-c5cccc(N6CCOCC6)c5)n4)cc3)n2)cn1
Potency ([1]; HiBiT): 2.49 µM (active)
activity change, negative = inhibition ([1]; Viability): -8.69%

CN1c2cc(O)c(N=NC(N)=O)cc2CC1S(=O)(=O)O (stereo not given)
activity, negative = cell killing [4, 9]: -14.6%
activity, negative = cell killing [4, 7]: 7.92%
activity, negative = cell killing [4, 8]: -16.8%
Potency [5]: inactive

O=C(O)CO.[NH2-].[NH2-].[Pt+2]
activity, negative = cell killing [4, 9]: -16.9%
activity, negative = cell killing [4, 7]: 26.7%
activity, negative = cell killing [4, 10]: -24.8%
activity, negative = cell killing [4, 8]: -11%
Potency [5]: inactive

COC(=O)C[C@](O)(CCCC(C)(C)O)C(=O)O[C@@H]1C(OC)=C[C@]23CCCN2CCc2cc4c(cc2[C@H]13)OCO4
activity, negative = cell killing [4, 8]: -97.3%
Potency ([4]; tumour line A): 0.224 µM (active)
Potency ([4]; tumour line B): 0.316 µM (active)
Potency ([4]; tumour line D): 1 µM (active)
Potency [5]: 0.251 µM (active)
Potency ([1]; HiBiT): 0.279 µM (active)
activity change, negative = inhibition ([1]; Viability): 0.0855%

Nc1ccn([C@@H]2CS[C@H](CO)O2)c(=O)n1
activity, negative = cell killing [4, 9]: -9.03%
activity, negative = cell killing [4, 7]: -12.1%
activity, negative = cell killing [4, 10]: -14.9%
activity, negative = cell killing [4, 8]: 6.78%
Potency [5]: inactive

CC(C)(C)NC(=O)[C@H]1CN(Cc2cccnc2)CCN1C[C@@H](O)C[C@@H](Cc1ccccc1)C(=O)N[C@H]1c2ccccc2C[C@H]1O
activity, negative = cell killing [4, 8]: 35.7%
Potency ([4]; tumour line A): 17.8 µM (active)

O=c1[nH]nc(Sc2ncc([N+](=O)[O-])s2)n1-c1ccc2c(c1)OCCO2
Potency ([1]; HiBiT): 14 µM (active)

O=C(CCCCCCC(=O)Nc1ccc([C@H]2O[C@@H](CSc3nc(-c4ccccc4)c(-c4ccccc4)o3)C[C@@H](c3ccc(CO)cc3)O2)cc1)NO
Potency [3]: inactive

O=c1[nH]c(=O)n(C2CCCO2)cc1F (stereo not given)
activity, negative = cell killing [4, 9]: -6.45%
activity, negative = cell killing [4, 7]: -14.2%
activity, negative = cell killing [4, 10]: -9.36%
activity, negative = cell killing [4, 8]: -4%
Potency [5]: inactive

Cn1cncc1[C@@](N)(c1ccc(Cl)cc1)c1ccc2c(c1)c(-c1cccc(Cl)c1)cc(=O)n2C
activity change, negative = inhibition ([1]; HiBiT): -17.7%
activity change, negative = inhibition ([1]; Viability): -17.4%

c1cc(-c2cnn3cc(-c4ccc(OCCN5CCCCC5)cc4)cnc23)ccn1
Potency ([1]; HiBiT): 14 µM (active)

CC=CC1=C(C(=O)O)N2C(=O)[C@H](NC(=O)[C@H](N)c3ccc(O)cc3)[C@@H]2SC1
activity, negative = cell killing [4, 9]: -15%
activity, negative = cell killing [4, 7]: -0.836%
activity, negative = cell killing [4, 10]: -26.1%
activity, negative = cell killing [4, 8]: -17.4%
Potency [5]: inactive

CC1(C)O[C@@H]2C[C@@H]3[C@H]4C[C@@H](F)C5=CC(=O)C=C[C@]5(C)[C@@]4(F)[C@@H](O)C[C@]3(C)[C@]2(C(=O)CO)O1
activity, negative = cell killing [4, 9]: -7.89%
activity, negative = cell killing [4, 7]: -1.99%
activity, negative = cell killing [4, 10]: -7.12%
activity, negative = cell killing [4, 8]: 2.95%
Potency [5]: inactive

Cc1cc(Nc2cc(NC(=O)c3c(Cl)cccc3Cl)ccn2)nc(N)n1
Potency ([1]; HiBiT): 2.79 µM (active)
activity change, negative = inhibition ([1]; Viability): 21.4%

C=C1C(=CC=C2CCC[C@]3(C)[C@@H]([C@H](C)C=C[C@H](C)C(C)C)CC[C@@H]23)C[C@@H](O)C[C@@H]1O
Potency [5]: 25.1 µM (active)

COc1ccc(CC2c3cc(OC)c(OC)cc3CC[N+]2(C)CCC(=O)OCCCCCOC(=O)CC[N+]2(C)CCc3cc(OC)c(OC)cc3C2Cc2ccc(OC)c(OC)c2)cc1OC (stereo not given)
activity, negative = cell killing [4, 11]: -5.82%
activity, negative = cell killing [4, 12]: -8.61%
activity, negative = cell killing [4, 13]: -8.93%
activity, negative = cell killing [4, 14]: -14%
Potency [5]: inactive

C[C@H]1C[C@@H]2[C@@H]([C@@H](O)C[C@@]3(C)[C@H]2CC[C@]3(O)C(=O)CO)[C@@]2(C)C=CC(=O)C=C12
activity, negative = cell killing [4, 11]: -10.7%
activity, negative = cell killing [4, 12]: -18.9%
activity, negative = cell killing [4, 13]: -26.6%
activity, negative = cell killing [4, 14]: -9.28%
Potency [5]: inactive

Cc1cc(Nc2cc(N3CCN(C)CC3)nc(Sc3ccc(NC(=O)C4CC4)cc3)n2)n[nH]1
Potency [6]: inactive

COC(=O)[C@]12CCC(C)(C)C[C@@H]1[C@@H]1C(=O)C=C3[C@@]4(C)C=C(C#N)C(=O)C(C)(C)[C@@H]4CC[C@@]3(C)[C@]1(C)CC2
Potency [5]: 3.16 µM (active)

COc1c(N2C[C@@H]3CCCN[C@H]3C2)c(F)cc2c(=O)c(C(=O)O)cn(C3CC3)c12
activity, negative = cell killing [4, 9]: 6.2% and 1.37%
activity, negative = cell killing [4, 7]: -16.2% and 10%
activity, negative = cell killing [4, 10]: -18.3%
activity, negative = cell killing [4, 8]: 4.44% and 2.53%
Potency [5]: inactive

Fc1cc(-c2cccc3ncc(-c4cnn(C5CCNCC5)c4)nc23)cc(F)c1CN1CCOCC1
Potency [2]: 12.6 µM (active)
Potency [6]: 11.2 µM (active)
Potency ([1]; HiBiT): 19.8 µM (active)

CC1(C)CCC(c2ccc(Cl)cc2)=C(CN2CCN(c3ccc(C(=O)NS(=O)(=O)c4ccc(N[C@H](CCN5CCOCC5)CSc5ccccc5)c(S(=O)(=O)C(F)(F)F)c4)cc3)CC2)C1
Potency [6]: inactive

CNc1nccc(-c2cccnc2Oc2cc(C(=O)Nc3cccc(C(F)(F)F)c3)ccc2C)n1
Potency [2]: 28.2 µM (active)
Potency [6]: 28.2 µM (active)

CC(C)C[C@H](NC(=O)CNC(=O)c1cc(Cl)ccc1Cl)B(O)O
Potency ([1]; HiBiT): 0.557 µM (active)
